We go through 22 compounds from PubChem BioAssay AID435000 (NMMLSC, 2010).

Structures are written as SMILES. The list shows a part of the results. Values without a mark were called inactive.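 Rule for the calls: active = fluorescence response below 15%; inactive = the rest.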

The experiment can be described thus: yeast superoxide dye artefact check – S. cerevisiae BY4741, flow cytometry, artefact control for yeast caloric restriction mimetic project (AID 435000).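 Note: percent of the mean fluorescence averaged over all compound wells on the plate; lower means stronger quenching of DHE signal or ROS scavenging.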 As to conditions: S. cerevisiae BY4741, DHE fluorescence, at 10 µM, stronger effect = lower value. On the technique in general: In flow cytometry, cells or beads pass a laser one at a time.
Consider `Cc1ccc2cccc(S(=O)(=O)N3CCN(c4ccccc4F)CC3)c2n1`, for which the fluorescence response was 104%.

Turning to `COc1ccc(CCNC(=O)c2ccccc2-c2ccccc2C(=O)O)cc1OC`, the fluorescence response was 110%.

With `COC(=O)CNC(=O)c1ccc(OC2CCN(C(=O)C3CC3)CC2)cc1`, the fluorescence response was 113%.

Regarding `Cc1ccc(-c2nc(CS(=O)CC(=O)N3CCN(c4ncccn4)CC3)c(C)o2)cc1` (configuration not stated), the fluorescence response is 95.7%.

With `O=C(Nc1cccc(Cl)c1Cl)c1ccccc1NC(=O)C1CC=CCC1C(=O)O` (configuration not stated), the fluorescence response was 89.9%.

In the case of `CC(=O)C[C@@H](O)CC(=O)[C@H]1OC(=O)CCCCCCc2ccccc21`, the fluorescence response was 113%.

As to `COc1ccc(C)cc1S(=O)(=O)Nc1cccc(Cl)c1Cl`, the fluorescence response was 102%.

Consider `Cc1ccc(-c2nnc(Nc3ccc(C(=O)N(C)C)cc3)c3ccccc23)cc1S(N)(=O)=O`, for which the fluorescence response is 113%.

For `CC(C)(C)NC(=O)COc1ccc(CNc2ccc3[nH]c(=O)[nH]c3c2)cc1`, the fluorescence response was 94.4%.

Turning to `COc1cc(NC(=O)CSc2ccc(-c3cccnc3)nn2)cc(OC)c1`, the fluorescence response was 123%.

Turning to `CCN(CC)C(=O)CSc1nnc(-c2cccc(OC)c2)o1`, the fluorescence response is 110%.

In the case of `O=C(O)c1ccc(F)c(S(=O)(=O)Nc2ccccc2)c1`, the fluorescence response is 90.9%.

Turning to `CSc1sc(C(=O)NNC(=O)c2ccc(Cl)cc2)c2c1C=CCC2`, the fluorescence response was 92.4%.

On to `O=[N+]([O-])c1ccc2c(c1)Nc1nc3ccccc3nc1N2`, for which the fluorescence response was 92.7%.

As to `O=C(CSCc1ccccc1)Nc1ccccc1`, the fluorescence response is 111%.

As to `CCCC(C)C(=O)OCC(=O)Nc1c(Br)cc(C)cc1Br` (configuration not stated), the fluorescence response was 89.1%.

Regarding `O=C(CN1CCN(c2ccccn2)CC1)Nc1ccc(Br)cc1`, the fluorescence response was 97%.

With `Cc1ccccc1NC(=O)NCC1CCN(Cc2cccc(Cl)c2)CC1`, the fluorescence response was 101%.

On to `CC(=O)c1ccc2c(c1)c1ccccc1n2CC(C)C`, for which the fluorescence response was 107%.

With `COc1cc(-c2nnn(CC(=O)NCc3ccccc3)n2)cc(OC)c1OC`, the fluorescence response was 99.2%.

As for `O=C(O)C1CCCN1S(=O)(=O)c1ccc(Br)cc1` (configuration not stated), the fluorescence response was 90.2%.

For `CSc1ncc(Cl)c(C(=O)Nc2cc(C)ccc2C)n1`, the fluorescence response is 95.1%.
